According to PubChem BioAssay (NCI):
The panel holds about 79,000 compounds, 15% with a hit somewhere; the sample as a whole holds those more often. Values without a mark were called inactive. Active and inactive are the calls of the source. No stated cut-off is given here; in the data, active means growth inhibition above about 70%; inactive means the rest. *1 amine or outer side, *2 acyl side, *3 side chain or, on linkers, in order; H or OH if unused. Where a SMILES comes first, the peptide text is derived from it. Bridges are numbered along the chain shown (N, C = ends). [ ]: non-standard residue; d: D form. The star is where a group is joined. ξ: configuration not given here. Fmoc = O=C(OCC1c2ccccc2-c2ccccc21)*; X9 = O=C(C(CCCCNO[*:3])N[*:1])[*:2]; ξW = NC(Cc1c[nH]c2ccccc12)C(=O)O; ξP = O=C(O)C1CCCN1

How the values were obtained:
[1] = NCI Yeast Anticancer Drug Screen. Data for the rad50 strain (AID 155);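 further: 0% = growth of vehicle-only cultures of the same strain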; conditions: S. cerevisiae rad50 strain growth inhibition; at 50.0 µM; stronger effect = higher value
How it was run: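 Compounds were tested on a yeast strain with an engineered DNA damage repair alteration; the reported value is growth inhibition normalised to vehicle treatment.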

[2] = NCI Yeast Anticancer Drug Screen. Data for the mec2-1 strain (AID 157); conditions: S. cerevisiae mec2-1 strain, at 50.0 µM, stronger effect = higher value
How it was run: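 Mutant yeast (mec2-1) grown with compound; growth inhibition relative to vehicle control reported.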

[3] = NCI Yeast Anticancer Drug Screen. Data for the sgs1 mgt1 strain (AID 161);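 further: 0% = growth of cultures given vehicle only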; conditions: S. cerevisiae sgs1 mgt1 strain, at 50.0 µM, stronger effect = higher value
How it was run: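 This yeast growth screen uses a strain with defined DNA-repair lesions; compound-treated growth is compared with vehicle-treated growth.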

[4] = NCI Yeast Anticancer Drug Screen. Data for the cln2 rad14 strain (AID 165);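 further: 0% = growth equal to vehicle treated cultures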; conditions: S. cerevisiae cln2 rad14 strain, at 50.0 µM, stronger effect = higher value
How it was run: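 Readout is yeast growth inhibition versus vehicle-treated controls, using a strain with cln2 and rad14 alterations exposed to compound.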

[5] = NCI Yeast Anticancer Drug Screen. Data for the bub3 strain (AID 167); conditions: S. cerevisiae bub3 mutant strain, at 50.0 µM, stronger effect = higher value
How it was run: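 Growth of a checkpoint-deficient yeast mutant is measured after compound exposure. Values represent inhibition relative to vehicle.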

[6] = NCI Yeast Anticancer Drug Screen. Data for the mlh1 rad18 strain (AID 175); conditions: S. cerevisiae mlh1 rad18 strain growth inhibition; at 50.0 µM; stronger effect = higher value
How it was run: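 Genetically defined yeast (DNA repair-deficient) exposed to compounds; growth inhibition determined relative to vehicle.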

| Compound | growth inhibition [1] | growth inhibition [2] | growth inhibition [3] [%] | growth inhibition [4] | growth inhibition [5] | growth inhibition [6] |
| --- | --- | --- | --- | --- | --- | --- |
| O=C1NC(c2ccccc2Cl)Nc2ccccc21 (stereo unspecified) | -1.1% | 4.1% | 5.65 | -32.1% | 5.45% | -27.1% |
| NC(=O)CNC(=O)C1CCCN1C(=O)C1CCCCNOC(=O)CC[C@@H](NC(=O)OCC2c3ccccc3-c3ccccc32)C(=O)NC(Cc2c[nH]c3ccccc23)C(=O)N1 (stereo partly specified) (Fmoc-[dE][ξW][X9][ξP]G-NH2; ester 1-3) | -10.2% | -15.8% | -6.55 | 24.1% | -16.2% | -19.6% |
| Cc1ccc([N+](=O)[O-])c(N)c1 | 40.5% | 27.4% | 26.1 | 18.9% | 4.65% | 26.4% |
| CC(C)(C)/C(=N\O)c1ccccc1 | -8.8% | -13.6% | -23.3 | -8.05% | -17.4% | -23.3% |
| C[N+](C)(C)CCCSc1nc2ccccc2[nH]1 | 9.6% | -7.15% | -52 | -30.9% | -24.4% | -15.5% |
| ClC[C@H]1C[C@@H]2C[C@@H]1[C@H]1O[C@@H]21 | -7.4% | -21.6% | -11.2 | -5.35% | -9.6% | 10.8% |
| COc1ccc(NC(=S)N=Nc2c(O)[nH]c3ccccc23)cc1 | -43.2% | -50% | -33.9 | -13.8% | -41.4% | -30.6% |
| CN1C(C(=O)O)CCC1C(=O)O (stereo unspecified) | -1.2% | 7.6% | 6.55 | -31.8% | -0.4% | 2% |
| COc1ccc(/C(Cl)=C(\C=O)c2cc(OC)c(OC)c(OC)c2)cc1OC | -0.9% | 23.1% | -5 | 13.8% | -3.45% | 13.9% |
| CC(C)(C)C(=O)Nc1ccc(NS(=O)(=O)c2ccccc2)cc1 | 6.85% | -4.3% | 2.85 | 1.8% | 2.9% | -21.1% |
| Cc1ccc(NC(=S)NC(Cc2ccccc2)c2ccccc2)cc1 (stereo unspecified) | 78.8% (active) | 79.2% (active) | -1.05 | 78.5% (active) | 90% (active) | 85.2% (active) |
| CN1/C(=C\N=O)C(C)(C)N(O)C1(C)C | 16.6% | -13.9% | 2.55 | 17.2% | 5.85% | -85.7% |
| COc1cc(OC)c(OCc2ccccc2)c(OC)c1 | 12.2% | 0.25% | -0.25 | 2.45% | -2.5% | -17.2% |
| CC1(C)C=Cc2c(ccc(C(=O)Cc3ccccc3)c2O)O1 | 24.1% | 17.4% | 26.4 | -8.1% | 16% | 23.1% |
| [N-]=[N+]=C1C(=O)NC(=O)N2C3OC(CO[C@@H]12)C(O)C3O (stereo partly specified) | -24.2% | -1.65% | -16.2 | 32.2% | -8.2% | -39% |
| COc1cc2c(cc1OC)[C@H]1C(COC(=O)c3ccccc3)CSC(=Nc3ccccc3)N1CC2 (stereo partly specified) | 21.9% | 17.6% | 36 | 49.8% | 36.9% | 22.3% |
| Clc1ccc(/C=C/c2nc3ccccc3s2)cc1Cl | -13.8% | -23.6% | 3.1 | 9.95% | 27.2% | -16.2% |
| CCOC(=O)CCN1C(=O)C(=O)N(c2ccc(OC)cc2)C1=S | -7% | -6.6% | 3.75 | -57.1% | 5% | -5.6% |
| NC(=S)n1nc(-c2ccccc2)c(N=Nc2ccccc2[N+](=O)[O-])c1-c1ccccc1 | 13.2% | 2.5% | -3.15 | -35.6% | 3.6% | 9.45% |
| CCc1ccccc1NC(=O)CCc1nc(=S)[nH][nH]1 | -24.8% | 9.6% | 2.9 | 32.4% | 20.1% | 6.15% |
| CCCOC(=O)CC(CC(=O)OCCC)C(=O)OCCC | -10.9% | 0.55% | -3.75 | -13.4% | 37.2% | -2.5% |

| Compound | growth inhibition [1] | growth inhibition [2] | growth inhibition [3] [%] | growth inhibition [4] | growth inhibition [5] | growth inhibition [6] |
| --- | --- | --- | --- | --- | --- | --- |
| Nc1nc(N)c(N=Nc2ccc(Cl)cc2)c(=O)[nH]1 | 19.9% | -20.6% | -26.1 | 23.1% | 5.35% | 13.7% |
| CC(C)(C)C1CCCC(=O)C1 (stereo unspecified) | 8.3% | -5.15% | 3.5 | 10.3% | 6.85% | 3.15% |
| CSc1nnc(SC)s1 | -3.3% | -22.6% | -18.8 | 22.9% | 1.4% | -9.35% |
| O=C(O)C(=O)O.[NH-]CC(O)CN(CC(O)CO)c1ccccc1.[Pt+2] (stereo unspecified) | 23.2% | 1.35% | 6.85 | 21.7% | -1.45% | 11.1% |
| CC(C)CC(CCl)Cc1nc2ccccc2[nH]1 (stereo unspecified) | 13.1% | 4.05% | 39.8 | 14.9% | 33.6% | 27.5% |
| CCCCCCCCCCCCCCCC(=O)Nc1ccn(C2OC(CO)C(O)C2O)c(=O)n1 (stereo unspecified) | -1.45% | -19.9% | 6.75 | 10.1% | -6.8% | -14.7% |
| C[N+](C)(C)CC(=O)N/N=C(/Cc1cc(=O)oc2cc(O)ccc12)C(=O)Nc1ccc(Cl)cc1 | 7.35% | -2.45% | -11.3 | -15.7% | -19.8% | -10.8% |
| CN(C)C=NCc1ccc2c(c1)OCO2 | 2.05% | -24% | -13.2 | 2.7% | 1.5% | -17% |
| C=CCC1=C(C)C(O)CC1=O (stereo unspecified) | -21.9% | -13.7% | -0.75 | -15.7% | 0.7% | -41.6% |
| O=C(O)C1CCC(C(=O)O)CC1.[NH-]C1CCCCC1[NH-].[Pt+2] (stereo unspecified) | 45.6% | -29.9% | -1.15 | 6.9% | -19.9% | -70.4% |
| O=C1Nc2ccccc2C2Cc3c([nH]c4ccccc34)CC12 (stereo unspecified) | 47% | 20.1% | 3.8 | 31.1% | 7.4% | 20.9% |
| NCCNC(=O)c1ccccc1 | -6.5% | 1.8% | 0.75 | 17.3% | -7.95% | 4.65% |
| O=C(NN=C1CCCCC1)c1ccccc1 | -6% | -10.1% | -9.9 | -25.8% | -17.4% | 0.2% |
| CCOC(=O)c1ccc(Nc2nc3cc(C(F)(F)F)ccc3nc2C(=O)OCC)cc1 | -31.2% | -10.9% | -31.9 | -19.4% | -11.7% | -19.6% |
| CN(C=O)c1cccc(C(=O)O)c1 | 4.05% | -1.2% | -3.95 | -29.5% | -2.35% | 7.45% |
| CNNC(=NS(=O)(=O)c1cc(C#N)c(NNC)cc1S)NNC | 6.05% | -3.95% | -11.3 | -36.5% | -8.45% | 12.3% |
| CC(=O)Oc1ccc(OC(C)=O)c2cc3ccccc3cc12 | -28.1% | -29.1% | -32.9 | -6.6% | -12.8% | -19.8% |
| CN(CC(=O)O)c1ncc2c(n1)-c1ccccc1SC2 | 20.5% | 4.95% | 5.15 | 10.3% | -14.3% | -6.3% |
| COC(=O)/C(=N/O)C(C(=O)C=C(C)C)C(=O)C(=O)Nc1nc2ccc([N+](=O)[O-])cc2s1 (stereo unspecified) | 18% | -4.55% | 10 | -58.8% | 5.95% | 6.25% |
| COC(=O)c1ccc(-c2nc(C#N)c(N)o2)cc1 | 5.9% | 19.1% | -11.1 | -1.45% | -14.8% | -43% |
